This note sets out measurements from PubChem BioAssay.

One may read the inhibition as the share of the control response that was lost under treatment.

This experiment deals with Pantothenate synthetase (Mycobacterium tuberculosis (strain ATCC 25618 / H37Rv)) (UniProt P9WIL5). As to the kind of experiment: Recombinant Mtb pantothenate synthetase (PanC) inhibitors, coupled enzyme, confirmatory (AID 375).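 Further: 0% = full reaction with vehicle and 100% = no enzyme background.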 The note with it: coupled enzyme assay; at 10 µM, hits give high values.

Values without a mark were called inactive. How the calls were made is not given here.

Pantothenate synthetase (Mycobacterium tuberculosis (strain ATCC 25618 / H37Rv)), sequence (P9WIL5 whole entry, looked up): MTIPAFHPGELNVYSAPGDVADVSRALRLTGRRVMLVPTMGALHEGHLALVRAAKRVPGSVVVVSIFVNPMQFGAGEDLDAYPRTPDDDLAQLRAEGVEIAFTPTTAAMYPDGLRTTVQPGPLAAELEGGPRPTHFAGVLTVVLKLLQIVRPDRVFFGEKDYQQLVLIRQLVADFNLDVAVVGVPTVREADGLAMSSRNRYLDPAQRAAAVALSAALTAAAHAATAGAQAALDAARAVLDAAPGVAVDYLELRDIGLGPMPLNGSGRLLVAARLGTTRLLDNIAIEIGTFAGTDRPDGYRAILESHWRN

Turning to `O=C(Nc1nc(-c2ccc(S(=O)(=O)N3CCCCCC3)cc2)cs1)c1cccs1`, the inhibition was 0%.

In the case of `CCc1nc(SCc2cc(Cl)ccc2OC)n[nH]1`, the inhibition was 0%.

For the compound `OC(CN1CCN(c2ccccc2)CC1)c1ccc2c(c1)CCN2` (configuration not stated), the inhibition was 0%.

As for `CSc1cccc(NC(=O)C2CCN(S(=O)(=O)c3ccc(F)cc3)CC2)c1`, the inhibition was 0%.

For `COc1ccc(Cc2nc3ccc(S(N)(=O)=O)cc3[nH]2)cc1OC`, the inhibition was 0%.

In the case of `Cc1cc(NC(=O)Cc2c(F)cccc2Cl)no1`, the inhibition was 10%.

`CC1(C)C2CCC1(CS(=O)(=O)NCc1ccc(C(=O)O)cc1)C(=O)C2` (configuration not stated): the inhibition was 0%.

On to `CCCC(=O)Nc1ccc(NC(=O)c2ccccc2OC)cn1`, for which the inhibition was 0%.

For `C/C(NC1CCCC1)=C(/C#N)C(N)=O`, the inhibition was 9%.

Turning to `Cc1cc(=O)[nH]c(SCc2nc3ncccn3c2Br)n1`, the inhibition was 11%.

`c1ccc(-c2cc3c(nn2)CCc2nonc2-3)cc1`: the inhibition is 0%.

Consider `CCCS(=O)(=O)N1CCN(C(=O)c2cccnc2)CC1`, for which the inhibition was 0%.

Regarding `COc1ccc(CCNC(=O)C2CCN(Cc3nc(-c4cccc(Cl)c4)oc3C)CC2)cc1OC`, the inhibition is 0%.

In the case of `CC1(C)Cc2ccccc2C(N)=C1C#N`, the inhibition was 5%.

On to `O=C(O)C1CC(=O)N(c2ccc(Br)cc2)C1` (configuration not stated), for which the inhibition was 0%.

Consider `CCn1c(SCC(=O)NCc2ccco2)nc2c(c1=O)SC(C)C2` (configuration not stated), for which the inhibition is 8%.

Take `Cc1cc(NC(=O)CSc2nc(C3CCCCC3)nc3ccccc23)no1`: the inhibition is 0%.

With `CC(N)C12CC3CC(C1)CC(C(C)N)(C3)C2` (configuration not stated), the inhibition is 0%.

With `Oc1ccc(Cl)cc1-c1cc(-c2ccccc2)n[nH]1`, the inhibition is 0%.

Take `COC(=O)c1cccc(Oc2nc3c(c(=O)n(C)c(=O)n3C)n2C(C)C)c1`: the inhibition is 1%.

Take `C=CCNC(=O)CSc1nc2sc(C)c(C)c2c(=O)[nH]1`: the inhibition was 0%.

For `N#Cc1cc2c(nc1SCC(=O)N1CCCCC1)CCCC2`, the inhibition was 0%.

For the compound `Cc1cc2c(c(=O)n1C)C(Cc1ccccc1)C(C#N)=C(N)O2` (configuration not stated), the inhibition is 3%.

In the case of `COc1cc(NC(=O)Cc2nn(C)c(=O)c3ccccc23)cc(OC)c1`, the inhibition is 0%.

As to `Cn1c(-c2ccccc2)c(CCO)c2ccccc21`, the inhibition is 9%.

On to `COc1ccc(-c2c3c(=O)n(C)c(=O)n(C)c3cn2-c2cccc(OC)c2)cc1`, for which the inhibition was 0%.

Consider `COc1ccc(NC(=O)CCCN2C(=O)C3C4C=CC(C4)C3C2=O)c(OC)c1` (configuration not stated), for which the inhibition was 2%.

With `Cc1cn2c(-c3ccc(Cl)cc3)nnc2s1`, the inhibition was 0%.

For the compound `Cc1ccc2c(c1)CCCN2C(=O)Nc1ccc2c(c1)OCO2`, the inhibition is 2%.

Turning to `CSc1cccc(NC(=O)C2CCCN2S(=O)(=O)c2ccc3c(c2)CCC(=O)N3)c1` (configuration not stated), the inhibition is 0%.

As for `CCSc1nc2c(c(=O)[nH]1)C(c1cccnc1)C(C(=O)OC(C)C)=C(C)N2` (configuration not stated), the inhibition is 0%.

For `CCOC(=O)c1oc2cc(OCC(N)=O)ccc2c(=O)c1-c1ccc(OC)c(OC)c1`, the inhibition was 3%.

As to `Nc1nc2ccc(OC(F)(F)F)cc2s1`, the inhibition is 7%.

Turning to `Cc1ccc(C2c3c(oc4ccccc4c3=O)C(=O)N2c2nnc(C(C)C)s2)o1` (configuration not stated), the inhibition is 7%.

For the compound `O=C(OCn1nnc2ccccc2c1=O)C1CCN(S(=O)(=O)c2cccs2)CC1`, the inhibition was 0%.

Regarding `CCCn1c(SCC(=O)Nc2cc(C)on2)nc2c1c(=O)n(C)c(=O)n2C`, the inhibition is 0%.

`OCCn1c(CSc2nnc(-c3ccco3)n2-c2ccccc2)nc2ccc(Cl)cc21`: the inhibition was 2%.

As for `COc1ccccc1Nc1nc(N)nc(-c2cc3ccccc3o2)n1`, the inhibition is 0%.

Take `O=C(O)c1ccc2c3c(ncnc13)-c1ccccc1C2=O`: the inhibition was 1%.

On to `COC(=O)c1cc(Oc2ccc(C(=O)OC)cc2N)cc(C(=O)OC)c1`, for which the inhibition was 0%.

Take `CCc1nnc(NC(=O)CSc2nnc3scc(-c4ccc(C)cc4)n23)s1`: the inhibition is 0%.

`CCOc1cc(C(=O)N(C)Cc2cc3ccccc3[nH]c2=O)cc(OCC)c1OCC`: the inhibition was 7%.

For the compound `CC(C)(C)Nc1nc(NC(C)(C)C)nc(-n2ccnc2)n1`, the inhibition was 0%.

Regarding `CC1CN(C(=O)CSc2ncnc3sccc23)CC(C)O1` (configuration not stated), the inhibition was 0%.

As for `CCC(C)(C(=O)NC1CCCC1)N(C(=O)c1cnccn1)c1c(C)n(C)n(-c2ccccc2)c1=O` (configuration not stated), the inhibition is 0%.

As for `O=C(CSc1nc2ccccc2o1)Nc1ccccc1`, the inhibition is 0%.

Turning to `Cc1cc(C(N)=O)c2cc(Br)ccc2n1`, the inhibition was 10%.
